Assay results taken from PubChem BioAssay AID1159580 (chemical genetic matrix, 2015).
The whole screen tested about 5,500 compounds, of which about 2,000 (36%) were called active. About 18% were inconclusive and are not listed. Rule as the data show it: active = normalized growth mostly below about 0.91 (no sharp cut-off); inconclusive = no clear call, values can overlap the other calls; inactive = mostly above about 0.92. The list shows a part of the results.

Assay: chemical genetic growth profiling, strain panel (AID 1159580);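 also: tested at 20 µM; growth read once vehicle control cultures reached saturation at 30 °C; 1 = growth at the plate median or of vehicle wells; lower values mean less growth of the strain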
Conditions: S. cerevisiae deletion strains, growth OD
[1] = locus YMR307W, strain GAS1, hits give low values
[2] = locus YPL055C, strain LGE1, hits give low values

Measured: normalized growth

COc1cccc(-c2cc(=O)c3ccccc3o2)c1N
active: locus YNL224C, strain SQS1, hits give low values 0.907 | locus YOR083W, strain WHI5 (second series), hits give low values 0.807
inactive: locus YAL040C, strain CLN3, hits give low values 0.905 | locus YCL061C, strain MRC1 (second series), hits give low values 1 | locus YDR363W, strain ESC2, hits give low values 1.04 | locus YER002W, strain NOP16, hits give low values 1.02 | locus YJR075W, strain HOC1, hits give low values 0.992 | locus YMR263W, strain SAP30, hits give low values 0.997 | [1] 0.992 | locus YNL175C, strain NOP13, hits give low values 0.922 | locus YNL197C, strain WHI3, hits give low values 0.937 | locus YNL322C, strain KRE1, hits give low values 1.01 | [2] 1.01

COc1ccccc1-c1cc(=O)c2cccc(OC)c2o1
active: locus YBR021W, strain FUR4, hits give low values 0.795 | locus YDL134C, strain PPH21, hits give low values 0.865 | locus YDL192W, strain arf1, hits give low values 0.867 | locus YDR318W, strain mcm21, hits give low values 0.915 | locus YDR502C, strain sam2, hits give low values 0.906 | locus YEL061C, strain CIN8, hits give low values 0.902 | locus YER167W, strain BCK2, hits give low values 0.899 | locus YGL086W, strain mad1, hits give low values 0.908 | locus YGL248W, strain PDE1, hits give low values 0.865 | locus YGR135W, strain pre9, hits give low values 0.869 | locus YGR229C, strain SMI1, hits give low values 0.617 | locus YGR252W, strain gcn5, hits give low values 0.714 | locus YHR030C, strain SLT2, hits give low values 0.753 | locus YHR129C, strain ARP1, hits give low values 0.882 | locus YIL066C, strain RNR3, hits give low values 0.814 | locus YJL095W, strain BCK1, hits give low values 0.562 | locus YKR001C, strain vps1, hits give low values 0.855 | locus YLR330W, strain CHS5, hits give low values 0.798 | locus YLR342W, strain FKS1 (second series), hits give low values 0.732 | locus YLR371W, strain rom2, hits give low values 0.839 | locus YLR418C, strain cdc73, hits give low values 0.642 | locus YMR223W, strain ubp8, hits give low values 0.886 | locus YNL233W, strain BNI4, hits give low values 0.795 | locus YNL307C, strain MCK1, hits give low values 0.758 | locus YOL147C, strain pex11, hits give low values 0.924 | locus YOR184W, strain ser1, hits give low values 0.758
inactive: locus YBR229C, strain ROT2, hits give low values 0.972 | locus YCL029C, strain bik1, hits give low values 0.987 | locus YDL035C, strain GPR1, hits give low values 0.894 | locus YDL074C, strain BRE1, hits give low values 0.824 | locus YDL101C, strain DUN1, hits give low values 0.909 | locus YDL185W, strain tfp1, hits give low values 0.986 | locus YDR101C, strain arx1, hits give low values 0.928 | locus YDR162C, strain NBP2, hits give low values 0.857 | locus YDR388W, hits give low values 0.97 | locus YER110C, hits give low values 1.01 | locus YER155C, strain BEM2, hits give low values 0.93 | locus YGL078C, strain dbp3, hits give low values 0.991 | locus YHR079C, strain IRE1 (second series), hits give low values 0.993 | locus YHR094C, strain hxt1, hits give low values 1 | locus YHR200W, strain rpn10, hits give low values 0.939 | locus YIL073C, strain SPO22, hits give low values 0.875 | locus YIL125W, strain kgd1, hits give low values 0.989 | locus YIR030C, strain dcg1, hits give low values 0.977 | locus YJL134W, strain LCB3, hits give low values 0.974 | locus YJL168C, strain set2, hits give low values 0.977 | locus YJL187C, strain SWE1 (second series), hits give low values 0.885 | locus YJR043C, strain POL32, hits give low values 0.864 | locus YKL009W, strain mrt4, hits give low values 0.978 | locus YKL068W, hits give low values 0.998 | locus YKL085W, strain MDH1 (second series), hits give low values 0.977 | locus YKL085W, strain MDH1, hits give low values 0.977 | locus YKL190W, strain CNB1, hits give low values 0.938 | locus YLR039C, strain RIC1, hits give low values 0.84 | locus YLR058C, strain SHM2, hits give low values 0.911 | locus YLR102C, strain apc9, hits give low values 1.01 | locus YLR262C, strain YPT6, hits give low values 0.855 | locus YLR268W, strain sec22, hits give low values 0.924 | locus YML016C, strain PPZ1, hits give low values 0.956 | locus YML032C, strain rad52, hits give low values 0.92 | locus YML124C, strain tub3, hits give low values 0.972 | locus YMR078C, strain ctf18, hits give low values 0.986 | [1] 0.843 | locus YNL067W, strain RPL9B, hits give low values 0.896 | locus YNL153C, strain GIM3, hits give low values 0.903 | locus YNL250W, strain rad50, hits give low values 0.997 | locus YNL271C, strain bni1, hits give low values 0.983 | locus YNL298W, strain CLA4, hits give low values 0.963 | locus YNR052C, strain pop2, hits give low values 0.964 | locus YOL012C, strain htz1 1.7 | locus YOR061W, strain CKA2, hits give low values 0.976 | locus YOR069W, strain VPS5, hits give low values 0.951 | locus YOR136W, strain idh2, hits give low values 0.992 | locus YOR144C, strain elg1, hits give low values 0.967 | locus YOR316C, strain cot1, hits give low values 0.991 | [2] 0.826 | locus YPR119W, strain clb2, hits give low values 1 | locus YPR141C, strain kar3, hits give low values 1 | locus YPR163C, strain tif3, hits give low values 0.924 | locus YPR167C, strain met16, hits give low values 0.964 | strain wtn01, hits give low values 0.918
